From PubChem BioAssay (NCI)
This is part of a sample that, as a whole, favours compounds with a hit. Of some 83,000 tested, about 20% had one in any assay.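 Interpretation: 100, growth as untreated; towards 0, rising growth inhibition; 0, no net growth; 0 to -100, cell death. Compounds scoring below 10 were considered active.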 The source made the active and inactive calls.

Columns and labels:
Assay in all cases: NCI-60 one-dose screen, 48 h (100 = growth as untreated, 0 = no growth, -100 = all killed)
NCI-H23 lung = system: NCI-H23 lung
NCI-H226 lung = system: NCI-H226 lung
NCI-H322M lung = conditions: 10 µM unless noted
HOP-62 NSCLC = system: HOP-62 NSCLC
NCI-H460 lung = system: NCI-H460 lung
HOP-92 NSCLC = system: HOP-92 NSCLC
NCI-H522 lung = system: NCI-H522 lung
A549/ATCC NSCLC = system: A549/ATCC NSCLC
786-0 renal = system: 786-0 renal
COLO 205 colon = system: COLO 205 colon
DU-145 prostate = system: DU-145 prostate
K-562 leukemia = system: K-562 leukemia
MALME-3M melanoma = system: MALME-3M melanoma
MDA-MB-231 breast = system: MDA-MB-231 breast
RXF 393 renal = system: RXF 393 renal
SF-268 CNS = system: SF-268 CNS
SF-295 CNS = system: SF-295 CNS
SF-539 CNS = system: SF-539 CNS
UACC-257 melanoma = system: UACC-257 melanoma
M14 melanoma = system: M14 melanoma

Measured: growth

CC(=O)/C=C/c1ccc(OCc2ccc(C(C)(C)C)cc2)cc1
active: HOP-92 NSCLC; 100 µM -14.7% | NCI-H522 lung; 100 µM -8.78% | COLO 205 colon; 100 µM -65.6% | MDA-MB-231 breast; 100 µM -39.2% | RXF 393 renal; 100 µM 1.8% | UACC-257 melanoma; 100 µM 2.75%
inactive: NCI-H23 lung; 10 µM 52.5% | NCI-H23 lung; 100 µM 31.7% | NCI-H226 lung; 10 µM 77.5% | NCI-H226 lung; 100 µM 38.3% | NCI-H322M lung 19.4% [100 µM] | HOP-62 NSCLC; 10 µM 88% | HOP-62 NSCLC; 100 µM 26.8% | NCI-H460 lung; 10 µM 84.4% | NCI-H460 lung; 100 µM 24.6% | HOP-92 NSCLC; 10 µM 89.5% | NCI-H522 lung; 10 µM 76.1% | A549/ATCC NSCLC; 10 µM 80.3% | A549/ATCC NSCLC; 100 µM 41.8% | 786-0 renal; 10 µM 91.9% | 786-0 renal; 100 µM 20.7% | COLO 205 colon; 10 µM 78.6% | DU-145 prostate; 10 µM 89% | DU-145 prostate; 100 µM 61% | K-562 leukemia; 10 µM 39.1% | K-562 leukemia; 100 µM 13.4% | MALME-3M melanoma; 10 µM 86.4% | MALME-3M melanoma; 100 µM 29% | MDA-MB-231 breast; 10 µM 84.2% | RXF 393 renal; 10 µM 94.6% | SF-268 CNS; 10 µM 94.2% | SF-268 CNS; 100 µM 42.3% | SF-295 CNS; 10 µM 69.6% | SF-295 CNS; 100 µM 27.2% | SF-539 CNS; 10 µM 78.4% | SF-539 CNS; 100 µM 34.1% | UACC-257 melanoma; 10 µM 70.6% | M14 melanoma; 10 µM 67% | M14 melanoma; 100 µM 10.5%

CCN(Cc1ccccc1)c1ccc(/C=C2\COc3ccccc3C2=O)cc1
inactive: NCI-H23 lung; 10 µM 97.2% | NCI-H23 lung; 100 µM 37.1% | NCI-H226 lung; 10 µM 95.4% | NCI-H226 lung; 100 µM 50.9% | NCI-H322M lung 75.9% [100 µM] | HOP-62 NSCLC; 10 µM 89.6% | HOP-62 NSCLC; 100 µM 56.8% | NCI-H460 lung; 10 µM 100% | NCI-H460 lung; 100 µM 45.8% | HOP-92 NSCLC; 10 µM 85.9% | HOP-92 NSCLC; 100 µM 23% | NCI-H522 lung; 10 µM 88.5% | A549/ATCC NSCLC; 10 µM 99.4% | A549/ATCC NSCLC; 100 µM 47% | 786-0 renal; 10 µM 86.9% | 786-0 renal; 100 µM 54.5% | COLO 205 colon; 10 µM 106% | COLO 205 colon; 100 µM 38.9% | DU-145 prostate; 10 µM 101% | DU-145 prostate; 100 µM 47.8% | K-562 leukemia; 10 µM 78.4% | MALME-3M melanoma; 10 µM 99.1% | MALME-3M melanoma; 100 µM 54.5% | MDA-MB-231 breast; 10 µM 101% | MDA-MB-231 breast; 100 µM 43% | RXF 393 renal; 10 µM 109% | RXF 393 renal; 100 µM 37.3% | SF-268 CNS; 10 µM 101% | SF-268 CNS; 100 µM 54.7% | SF-295 CNS; 10 µM 94.4% | SF-295 CNS; 100 µM 54.4% | SF-539 CNS; 10 µM 97.3% | SF-539 CNS; 100 µM 61.1% | UACC-257 melanoma; 10 µM 92.6% | UACC-257 melanoma; 100 µM 42.8% | M14 melanoma; 10 µM 97.4% | M14 melanoma; 100 µM 28.9%
active: NCI-H522 lung; 100 µM 2.07% | K-562 leukemia; 100 µM 6.4%

OCc1cc(CN2CCCCC2)c(O)c2ncccc12
inactive: NCI-H23 lung; 10 µM unless noted 75.8% | NCI-H226 lung; 10 µM unless noted 67.5% | NCI-H322M lung 25.9% | HOP-62 NSCLC; 10 µM unless noted 35.8% | NCI-H460 lung; 10 µM unless noted 20.7% | HOP-92 NSCLC; 10 µM unless noted 71.9% | NCI-H522 lung; 10 µM unless noted 80.7% | A549/ATCC NSCLC; 10 µM unless noted 57.8% | 786-0 renal; 10 µM unless noted 57.9% | COLO 205 colon; 10 µM unless noted 47% | DU-145 prostate; 10 µM unless noted 49.5% | K-562 leukemia; 10 µM unless noted 55.5% | MALME-3M melanoma; 10 µM unless noted 62.8% | MDA-MB-231 breast; 10 µM unless noted 49.5% | RXF 393 renal; 10 µM unless noted 73.8% | SF-268 CNS; 10 µM unless noted 48.2% | SF-295 CNS; 10 µM unless noted 60.6% | SF-539 CNS; 10 µM unless noted 54% | UACC-257 melanoma; 10 µM unless noted 77.8% | M14 melanoma; 10 µM unless noted 36.2%

O=C(Cn1cc(CN2CCN(c3ccnc4cc(Cl)ccc34)CC2)nn1)Nc1cccc([N+](=O)[O-])c1
inactive: NCI-H23 lung; 10 µM unless noted 99.1% | NCI-H226 lung; 10 µM unless noted 86.3% | NCI-H322M lung 91.9% | HOP-62 NSCLC; 10 µM unless noted 71.9% | NCI-H460 lung; 10 µM unless noted 98% | HOP-92 NSCLC; 10 µM unless noted 71.4% | NCI-H522 lung; 10 µM unless noted 71.7% | A549/ATCC NSCLC; 10 µM unless noted 84.8% | 786-0 renal; 10 µM unless noted 88% | COLO 205 colon; 10 µM unless noted 101% | DU-145 prostate; 10 µM unless noted 100% | K-562 leukemia; 10 µM unless noted 68.8% | MALME-3M melanoma; 10 µM unless noted 102% | MDA-MB-231 breast; 10 µM unless noted 64.8% | RXF 393 renal; 10 µM unless noted 77.2% | SF-268 CNS; 10 µM unless noted 84.6% | SF-295 CNS; 10 µM unless noted 100% | SF-539 CNS; 10 µM unless noted 88.7% | UACC-257 melanoma; 10 µM unless noted 98.3% | M14 melanoma; 10 µM unless noted 103%

COc1ccc(C(=O)/C=C/c2ccc(OCc3cccc(C(F)(F)F)c3)c(OC)c2)cc1OC
inactive: NCI-H23 lung; 10 µM 69.9% | NCI-H23 lung; 100 µM 11.1% | NCI-H226 lung; 10 µM 81.4% | NCI-H322M lung 11.7% [100 µM] | HOP-62 NSCLC; 10 µM 111% | NCI-H460 lung; 10 µM 78.9% | HOP-92 NSCLC; 10 µM 79.4% | NCI-H522 lung; 10 µM 53.8% | A549/ATCC NSCLC; 10 µM 73.1% | A549/ATCC NSCLC; 100 µM 14.9% | 786-0 renal; 10 µM 122% | COLO 205 colon; 10 µM 103% | COLO 205 colon; 100 µM 23.2% | DU-145 prostate; 10 µM 72.7% | DU-145 prostate; 100 µM 19.4% | K-562 leukemia; 10 µM 39.1% | K-562 leukemia; 100 µM 12.2% | MALME-3M melanoma; 10 µM 97.7% | MALME-3M melanoma; 100 µM 23.5% | MDA-MB-231 breast; 10 µM 79.9% | RXF 393 renal; 10 µM 97.7% | SF-268 CNS; 10 µM 86.4% | SF-268 CNS; 100 µM 14.6% | SF-295 CNS; 10 µM 98.2% | SF-295 CNS; 100 µM 21.7% | SF-539 CNS; 10 µM 103% | SF-539 CNS; 100 µM 12% | UACC-257 melanoma; 10 µM 93.9% | UACC-257 melanoma; 100 µM 28.7% | M14 melanoma; 10 µM 85.3% | M14 melanoma; 100 µM 35.4%
active: NCI-H226 lung; 100 µM -12.8% | HOP-62 NSCLC; 100 µM 5.03% | NCI-H460 lung; 100 µM 6.09% | HOP-92 NSCLC; 100 µM -17.4% | NCI-H522 lung; 100 µM -18.5% | 786-0 renal; 100 µM -3.87% | MDA-MB-231 breast; 100 µM -12.9% | RXF 393 renal; 100 µM -13%
